Screening results from PubChem.
An excerpt weighted towards active compounds, which were near 6.2% of everything screened.
HCMV inh – qHTS Assay for inhibitors of the human cytomegalovirus (HCMV); HFF cells, HCMV-luciferase reporter, 72 h; stronger effect = lower value; AID 1259415, 2018; activity change, negative = inhibition, % at 57.5 µM; hit rate 4.5% among 410,000; in the data active = activity change below about -60%; inconclusive = no clear call, values can overlap the other calls; inactive = above about -39%
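Steps: HFFs plated, 16 h 37C; compounds added; HCMV-luciferase added to MOI 1 PFU/cell; 72 h 37C; OneGlo reagent, 5 min room temperature; luminescence read, normalized to controls.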
MARV entry inh – qHTS for inhibitors of binding or entry into cells for Marburg Virus. Marburg virus pseudotyped entry inhibition, cell reporter. Potency, µM (doses to about 37.8 µM), without a hit: top-dose activity change, negative = inhibition, most hits filed as inhibitors. hit rate 1.8% among 300,000. AID 540276, 2011; calls by dose curve; tested in HEK293 cells; note: potency is the fitted concentration of half-maximal effect
Lassa entry inh – qHTS for Inhibitors of binding or entry into cells for Lassa Virus; Potency, µM (titrated, usually from 37.9 µM), for the others: top-dose activity change, negative = inhibition, actives largely listed as inhibitors; hit rate 1.2% among 300,000; Lassa virus pseudotype entry inhibition, cell reporter; AID 540256, 2011; calls by dose curve; tested in HEK293 cells; note: potency is the fitted concentration of half-maximal effect; nearly all actives have a fitted effect of over 50% in size
FMDV inh – High Throughput Screening for Foot and Mouth Disease Virus Antivirals; hit rate 1.2% among 410,000; FMDV antiviral cell-based qHTS; Potency, µM (doses to about 57.9 µM), inactives show at the top dose activity change, negative = inhibition, hits mostly inhibitors; AID 1159524, 2015; calls by dose curve; tested in HEK293T cells; note: read-out not given here; potency is the fitted concentration of half-maximal effect; nearly all actives have a fitted effect of over 45% in size
* hit, by the source's call; [ ] = dose if it differs, or a comment. % is set by controls: 0 for no effect and ±100 for the full control effect.

COc1cc(CNC(=O)C2CCCC2)cc(OC)c1OC was read as HCMV inh -11, MARV entry inh -29%, Lassa entry inh 4% and FMDV inh 8%.
Screening O=C1CN=C(c2cccc(Br)c2)c2cc(Br)ccc2N1 returned HCMV inh -24, MARV entry inh 7.9µM*, Lassa entry inh inconclusive and FMDV inh -30%.
For CC(=O)c1ccc(NC(=O)c2cc3sccc3n2Cc2ccc(Cl)cc2)cc1 the results were HCMV inh 38, MARV entry inh 2%[46.1 µM], Lassa entry inh 1%[46.1 µM] and FMDV inh -12%.
O=C1/C(=C/c2ccc([N+](=O)[O-])cc2)Oc2cc(O)ccc21 was read as HCMV inh -89*, MARV entry inh inconclusive, Lassa entry inh inconclusive and FMDV inh 21%.
C=CCNC(=S)/N=c1\sccn1C was read as HCMV inh 27, MARV entry inh -2%, Lassa entry inh inconclusive and FMDV inh 25%.
For COc1ccccc1C=NN=C(NN=Cc1ccccc1OC)NN=Cc1ccccc1OC the results were HCMV inh 26, MARV entry inh inconclusive, Lassa entry inh 13µM* and FMDV inh inconclusive.
Screening COc1cc(Nc2ncc3c(C)nc(-c4cccc(Oc5ccccc5)c4)n3n2)cc(OC)c1OC returned Lassa entry inh 3.1µM*.
For Cc1ccc2oc(C(Cl)(Cl)Cl)cc(=O)c2c1 the results were HCMV inh -89*, MARV entry inh 12µM* and Lassa entry inh -27%.
Screening COC(=O)c1c(C)[nH]c(C(=O)OCc2ccc(F)cc2)c1C returned HCMV inh 87, MARV entry inh -9%, Lassa entry inh -30% and FMDV inh 24%.
`O=C(NCc1ccc2c(c1)OCO2)c1cc(-n2cnnc2)ccc1Cl` gave HCMV inh -13, MARV entry inh -7%, Lassa entry inh 22% and FMDV inh -12%.
O=C(Nc1ccccc1)C1Cc2c(-c3cccc(F)c3)ccnc2O1 (configuration not stated) was read as HCMV inh -31 and FMDV inh -13%.
For COc1ccc2oc(C(=O)OCC(=O)NCC3CCCO3)c(C)c2c1 (configuration not stated) the results were HCMV inh -4, MARV entry inh 2%, Lassa entry inh -10% and FMDV inh 12%.
`CC1SC2(CN3CCC2CC3)NC1=O` (configuration not stated) gave HCMV inh -26, MARV entry inh 17%, Lassa entry inh -1% and FMDV inh -16%.
For NC(=Nc1ccc(N)cc1)C(N)=Nc1ccc(N)cc1 the results were HCMV inh -65*, MARV entry inh inconclusive, Lassa entry inh 26%[46.1 µM] and FMDV inh -21%.
For O=C(NCCO)c1cccc(S(=O)(=O)N2CCCCC2)c1 the results were HCMV inh -2, MARV entry inh 17% and Lassa entry inh -10%.
Cc1ccc(-n2cc(CN3CCC(CO)(Cc4cccc(C(F)(F)F)c4)CC3)cn2)cc1 was read as HCMV inh -99*, MARV entry inh inconclusive, Lassa entry inh inconclusive and FMDV inh inconclusive.
`Cc1nc(C)c(-c2ccc(SCc3ccccc3C)nn2)s1` gave HCMV inh -15 and FMDV inh 35%.
`COc1ccc(CC(=O)Nc2ccc3nc(Nc4cccc(Cl)c4)cc(C)c3c2)cc1` gave HCMV inh -102*, Lassa entry inh inconclusive and FMDV inh -19%.
`CC(=O)n1nc(-c2cccc(C)c2)nc1SCC(=O)Nc1ccccc1` gave HCMV inh -89*, MARV entry inh -2%, Lassa entry inh inconclusive and FMDV inh 32%.
`CCOc1ccc2oc(C(=O)OCC(=O)NCC3CCCO3)c(C)c2c1` (configuration not stated) gave HCMV inh 19, MARV entry inh 5%, Lassa entry inh 11µM* and FMDV inh 0%.
O=C(NCc1ccco1)c1ccccc1NS(=O)(=O)c1ccc(Cl)s1 was read as HCMV inh -26, MARV entry inh -20%[46.1 µM], Lassa entry inh -18% and FMDV inh -24%.
Screening O=C(Nc1cccc(F)c1)c1ccc(Br)o1 returned HCMV inh -97*, MARV entry inh inconclusive, Lassa entry inh 4% and FMDV inh 52%.
Screening O=C(Nc1nncs1)C1CC(=O)N(CCc2ccc(F)cc2)C1 (configuration not stated) returned HCMV inh -66*, MARV entry inh 0%[46.1 µM], Lassa entry inh -3%[46.1 µM] and FMDV inh 2%.
